Sampled rows, rich in hits. Any-hit rate of the full collection: about 9.4%.
AMA1 RON2 block: disrupts binding of P. falciparum AMA1 to RON2; Potency, µM (titrated, usually from 58.2 µM), actives largely listed as inhibitors; AlphaScreen AMA1-biotinylated RON2 peptide binding; actives 0.2% (n = 360,000); also: nearly all actives have a fitted effect of over 45% in size
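AMA1 (3D7) with his tag at 25 nM final met compounds first, then biotinylated RON2 peptide at 25 nM; detection used donor plus acceptor beads, 10 µg/mL apiece, read by AlphaScreen after 30 min at room temperature.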
Pf growth 96h: P. falciparum growth inhibition at 96 hours; P. falciparum luciferase reporter growth, 96 h; Potency, µM (highest dose often 28.7 µM), actives largely listed as inhibitors; actives 6.9% (n = 320,000)
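Two parasite generations (96 h, 37 C, 5% CO2) of compound exposure in infected erythrocytes (0.05% parasitemia, 2% hematocrit). Luciferase-reporter P. falciparum; decreased luminescence indicates inhibited growth, aimed at apicoplast-acting delayed death.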
Pf growth 48h: inhibits P. falciparum growth in the first generation, 48 h; AID 504832; Potency, µM (top dose mostly 28.7 µM), actives largely listed as inhibitors; actives 5.9% (n = 310,000); P. falciparum luciferase growth in erythrocytes, 48 h
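Compounds are pin-transferred into medium, infected erythrocytes (2% hematocrit, 0.1% parasitemia final) are added, and plates sit one parasite generation at 37 C in 5% CO2. Detection reagent is then added and luminescence measured.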
SARS PLpro yeast: SARS-CoV PLP inhibition in yeast | actives 0.19% (n = 330,000) | Potency, µM (series often up to 32.9 µM), most hits filed as activators | S. cerevisiae expressing SARS-CoV PLpro, growth rescue; calls by dose curve; also: nearly all actives have a fitted effect of over 55% in size
Hits are given with their value; – = inactive; ? = inconclusive; · = no result shown; [ ] = dose if it differs, or a comment. Unless noted, calls follow the shape of the dose curve; as a rule, active = well fitted curve in the direction sought with a large enough effect; inconclusive = small, poorly fitted or top-dose-only effect, or another doubt; inactive = no such curve, though single readings can be large; an effect the other way counts as inactive or inconclusive.

SMILES	AMA1 RON2 block	Pf growth 96h	Pf growth 48h	SARS PLpro yeast
COc1ccc(C(=O)Nc2ccc3ccccc3c2)cc1	–	–	–	–
CC(C)(C)c1ccc(C(=O)Nc2cccc(C(=O)N3CCOCC3)c2)cc1	–	–	–	–
CS(=O)(=O)c1cccc(C(=O)NC(c2ccccc2)c2ccccc2)c1	–	–[5.75 µM]	–	–
Cc1ccc(S(=O)(=O)Nc2nc3ccccc3nc2Nc2cccc(S(=O)(=O)N3CCCC3)c2)cc1	–	?	?	–
CC(C)C(=O)NC(=S)Nc1ccc(S(=O)(=O)NC2CCCCC2)cc1	–	17µM	–	–
COc1cccc(-c2nc(NC(C)(C)C)c3ccccc3n2)c1O	–	?	10.4µM	–
COc1ccc(Cl)cc1NC(=O)Cc1c(F)cccc1Cl	–	5.86µM	?	–
Cn1nc(C(F)(F)F)c(/C=N/OCc2c(Cl)cccc2Cl)c1Cl	–	–	–	–
COc1ccc(CNC(=O)C2(CC3CC(c4ccccc4)=NO3)CCN(C(=O)CCCCCBr)CC2)cc1 (stereo not given)	–	·	·	·
NC(=O)Cn1c(O)c(N=NC(=O)CNC(=O)/C=C/c2ccccc2)c2ccccc21	–	–	–	–
O=C(c1ccc(S(=O)(=O)N2CCCCCC2)cc1)N1CCN(c2ccccn2)CC1	–	·	13µM	–
CC(C)CN(CCCNC(=O)CN1C(=O)COc2ccc(S(=O)(=O)N3CCOCC3)cc21)CC(C)C	–	?	–	–
COC(=O)c1sc(N)c(C(=O)OC)c1COC(=O)CCNS(=O)(=O)c1ccc(C)cc1	–	10µM	?	–
Cc1cc(C)c2c(N)c3ccccc3nc2n1	–	–	15µM	–
COc1ccc(NS(=O)(=O)c2cc(N=Nc3c(O)[nH]c(=O)[nH]c3=O)ccc2Cl)cc1	–	·	·	–
O=C(Nc1cccc(-c2cn3cccnc3n2)c1)c1ccc2c(c1)OCO2	–	1.3µM	–	–
O=C(CCN1C(=O)/C(=C/c2ccccc2F)SC1=S)N[C@@H](CO)Cc1ccccc1	–	?	–	–
CN(CC(=O)Nc1cccc(F)c1)C(=O)C1CCN(S(=O)(=O)c2ccc3c(c2)OCCO3)CC1	–	4.15µM	9.28µM	–
COc1ccccc1OCC(=O)N(Cc1nc(-c2ccc(Cl)cc2)no1)C(C)C	–	4.1µM	·	–
CCCCOC(=O)c1ccc(NC(=S)NC(=O)c2ccco2)cc1	–	11.7µM	?	–
O=C(Cn1nc(-c2ccccc2)ccc1=O)Nc1ccc(NC(=O)c2ccccn2)cc1	–	–	–	–
O=C(Nc1ccccc1-c1ccccc1)c1ccc(=O)[nH]n1	–	14.7µM	–	–
COc1ccc(-c2[nH]c(-c3cc(OC)c4c(c3)OCO4)nc2-c2ccccc2)cc1	–[11.6 µM]	?	4.15µM	–
COC(=O)c1cccc(C23CC4(C2)[C@H](CN(Cc2ccc(-c5ccccc5)cc2)[C@@H]4c2ccccc2)C3c2ccc(Cl)nc2)c1 (stereo not given in full)	–	?	?	–
Cc1cc(C)c2[nH]c(=O)c(CN(Cc3ccc4c(c3)OCO4)Cc3nnnn3C3CCCC3)cc2c1	–	–	11.7µM	–
SMILES	AMA1 RON2 block	Pf growth 96h	Pf growth 48h	SARS PLpro yeast
CC(C)(C)C(=O)N(Cc1nc2ccccc2c(=O)[nH]1)Cc1cccs1	–	12µM	–	–
CCOc1ccccc1N1CCN(C(=O)c2ccccc2)CC1	–	–	–	–
Cc1occc1C(=O)O/N=C(\N)c1ccccc1	–	12µM	–	–
Cc1cccc(N2CCN(CC(=O)N(C3CCCC3)C3CCS(=O)(=O)C3)CC2)c1C (stereo not given)	–	?	10µM	–
COc1ccc(C(=O)CCN2CCc3cc(OC)c(OC)cc3C2)cc1	–	–	–	–
COc1ccc(NC(=O)C2CC(=O)N(c3cc(C)ccc3C)C2)cc1 (stereo not given)	–	?	–	–
C/C=C(/C)C(=O)OC1c2c(ccc3ccc(=O)oc23)OC(C)(C)C1OC(=O)/C(C)=C\C (stereo not given)	–	1.5µM	?	–
O=C(O)c1ccc(CSc2nnnn2C2CCCCC2)cc1	–	·	–	–
COc1ccc(-c2nn(-c3ccccc3)cc2/C=N/N=C(N)N)cc1OC	–	1.9µM	1.7µM	–
COc1ccc(/C=C/C(=O)c2ccc(NC3=NCCCS3)cc2)cc1OC	–	?	?	–
Cc1cccc(C2NC(=O)c3ccccc3N2)c1 (stereo not given)	–	·	·	·
Cc1ccccc1NS(=O)(=O)c1ccc(C(=O)N2CCN(c3ccccc3O)CC2)cc1	–	5.22µM	13.1µM	–
CCOC(=O)CNC(=O)c1sc2ncnc(N3CCc4ccccc4C3)c2c1C	–	·	?	–
CCN(CC)C(=O)CC(c1ccc(N(C)C)cc1)c1c(OC)cc(OC)c2ccc(=O)oc12 (stereo not given)	–	10µM	8.3µM	–
O=C(O)CSc1nnc(-c2ccncc2)n1-c1ccc(Cl)cc1	?	·	–	–
CC1=C(C(=O)OCC2CCCCC2)C(c2ccc(O)cc2)NC(=O)N1 (stereo not given)	–	–	–	–
CC(C)N(Cc1ccccc1)C(=O)COC(=O)c1cc[n+]([O-])cc1	–	·	·	–
CC(=O)N(Cc1cc2c(C)cc(C)cc2[nH]c1=O)C1CCCCC1	–	·	?	–
Cc1cc(Br)ccc1OCCCCNCCO	–	10µM	?	–
O=S(=O)(c1ccccc1)N1CCN=C1SCc1cccc(Cl)c1	–	12µM	?	–
Cc1ccccc1-c1nc(CS(=O)(=O)CC(=O)NCc2ccc3c(c2)OCO3)c(C)o1	–	–	–	–
Cc1cc(C(=O)Nc2ccc(Br)cc2)cs1	–	?	–	–
COc1cc(NC(=O)c2cnc(N)s2)cc(C(=O)Nc2cccc(C(F)(F)F)c2)c1	?	3.3µM	2.6µM	–
CC(=NO)C1CCC2C3CCC4=CC(=NO)CCC4(C)C3C(O)CC12C (stereo not given)	–	·	·	·
CCOc1c(Nc2ccc(C(C)C)cc2)c(=O)c1=O	–	–	–	–
SMILES	AMA1 RON2 block	Pf growth 96h	Pf growth 48h	SARS PLpro yeast
c1ccc2c(c1)Nc1ccccc1S2	?	4.8µM	12µM	–
CC1C/C(=N/N=C2/NC(=O)CS2)CC(C)(C)C1 (stereo not given)	–	10µM	–	–
COc1ccccc1NC(=O)CSc1nc2ccccc2c(=O)n1CCNC(C)=O	–	8.28µM	?	–
COC(=O)c1ccc(OC)c(CSc2nnc(COc3ccccc3)o2)c1	–	–	–	?
COc1ccc(CNC(=O)C2(CC3CC(c4ccccc4)=NO3)CCN(C(=O)OC(C)(C)C)CC2)cc1 (stereo not given)	–	·	·	·
CSc1nnc2c3cc(F)ccc3n(C)c2n1	–	–	?	–

Compound activity from PubChem BioAssay.
